An excerpt weighted towards active compounds, which were near 7.3% of everything screened.
NPC1 prom act – qHTS Assay for NPC1 Promoter Activators. Huh7 NPC1 promoter luciferase reporter, 24 h. Potency, µM (top dose mostly 9.22 µM), inactives show at the top dose activation, hits mostly activators. actives 2.4% (n = 320,000). AID 485313, 2010; note: % of control where 0% means no effect; nearly all actives have a fitted effect of over 60% in size
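NPC1 promoter–luciferase Huh7 cells; 24 h compound; luminescence.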
FLuc counter – qHTS profiling assay for firefly luciferase inhibitor/activator using purifed enzyme and Km concentrations of substrates (counterscreen for miR-21 project); Luciferin 4-monooxygenase (Photinus pyralis), P08659; purified FLuc, Km substrates, luminescence inhibition; Potency, µM (top dose mostly 57.5 µM), for inactives: top-dose activity change, negative = inhibition, hits mostly inhibitors; actives 6.9% (n = 360,000); AID 588342, 2011;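 note: plate controls were vehicle for no effect and reference inhibitor for full effect; nearly all actives have a fitted effect of over 55% in size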
Target sequence (P08659 whole entry, looked up): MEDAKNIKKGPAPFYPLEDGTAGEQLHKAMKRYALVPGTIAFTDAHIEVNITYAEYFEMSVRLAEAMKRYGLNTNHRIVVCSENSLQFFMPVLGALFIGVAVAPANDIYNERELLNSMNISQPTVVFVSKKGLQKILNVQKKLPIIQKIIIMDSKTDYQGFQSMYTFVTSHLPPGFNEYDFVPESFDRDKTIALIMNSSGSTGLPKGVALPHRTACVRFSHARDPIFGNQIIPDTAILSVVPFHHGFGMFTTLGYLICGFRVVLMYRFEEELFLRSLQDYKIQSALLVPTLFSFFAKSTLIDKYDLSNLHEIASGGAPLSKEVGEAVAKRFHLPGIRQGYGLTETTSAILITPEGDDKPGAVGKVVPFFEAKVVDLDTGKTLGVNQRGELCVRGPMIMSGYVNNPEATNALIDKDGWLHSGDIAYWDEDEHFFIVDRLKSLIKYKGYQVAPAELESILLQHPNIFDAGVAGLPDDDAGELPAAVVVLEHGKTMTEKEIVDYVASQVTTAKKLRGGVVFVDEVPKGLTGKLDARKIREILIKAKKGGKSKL
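Purified P. pyralis luciferase, 10 nM final, with Km-level 10 uM D-luciferin and 10 uM ATP in 50 mM Tris acetate pH 7.5, 10 mM Mg acetate, 0.01% Tween-20, 0.05% BSA; 6-point qHTS titration about 60 µM downward; luminescence read.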
KinaseGlo FLuc – Counterscreen for Luciferase (Kinase-Glo TM) Inhibition; AID 1379, 2008; Potency, µM (series often up to 38.3 µM), inactives show at the highest dose activity change, negative = inhibition, usual class: inhibitors; actives 0.28% (n = 200,000); Kinase-Glo luciferase, ATP luminescence, 8 min; Luciferin 4-monooxygenase (Photuris pensylvanica), Q27757; note: % is set by controls: 0 for no effect and ±100 for the full control effect; nearly all actives have a fitted effect of over 60% in size
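Kinase-Glo luciferase light output from ATP and luciferin was measured with 10 uM ATP, within the enzyme's linear range. Buffer: 50 mM imidazole pH 7.2, 50 mM KCl, 7 mM MgCl2, 0.01% Tween 20, 0.05% BSA; luminescence read after 8 min at ambient temperature.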
Rab9 promoter act – qHTS Assay for Rab9 Promoter Activators | AID 485297, 2010 | actives 2.8% (n = 320,000) | Huh7 Rab9 promoter-luciferase reporter, luminescence, 24 h | Potency, µM (highest dose often 9.22 µM), without a hit: top-dose activation, negative = inhibition, usual class: activators; note: % of control where 0% means no effect; nearly all actives have a fitted effect of over 60% in size
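Rab9 promoter-driven luciferase in stably transfected Huh7 cells; 1500 cells/well rested 2 h, exposed to compound in DMSO for 24 h at 37 °C, 5% CO2. Luminescence read 10 min after adding luciferase reagent at ambient temperature.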
SMN2 splice enh – qHTS Assay for Enhancers of SMN2 Splice Variant Expression; HEK293 SMN2-luciferase splicing reporter, luminescence, 30-36 h; Potency, µM (series often up to 46.1 µM), inactives show at the top dose activity change, positive = activation, most hits filed as activators; actives 2.8% (n = 210,000); note: % of control where 0% means no effect; nearly all actives have a fitted effect of over 55% in size
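HEK293 cells carry an SMN2 […]–luciferase reporter in which exon 7 inclusion puts luciferase in frame. Cells were plated 10-12 h before compound addition, then incubated 30-36 h at 37C. ONE-Glo luminescence was read; sodium butyrate at 4.5 mM final served as control.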
ELG1 genotox – qHTS screen for small molecules that induce genotoxicity in human embryonic kidney (HEK293T) cells expressing luciferase-tagged ELG1 | HEK293T ELG1-luciferase reporter, luminescence, 16 h | Potency, µM (top dose mostly 46 µM), for the others: at the top dose activity change, positive = activation, actives largely listed as activators | actives 1.3% (n = 330,000); note: % of control where 0% means no effect; nearly all actives have a fitted effect of over 60% in size
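Luminescence read-out: rising ELG1-luciferase signal, reflecting elevated ELG1 protein under genetic stress, flags genotoxic compounds. Cells were treated for 16 hr at 37 °C before ONE-Glo detection.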
Numbers without * were called inactive; u = inconclusive; x = not tested or not shown; [ ] = another dose, or the depositor's remark. Calls come from the whole dose curve; as a rule, active = well fitted curve in the direction sought with a large enough effect; inconclusive = small, poorly fitted or top-dose-only effect, or another doubt; inactive = no such curve, though single readings can be large; an effect the other way counts as inactive or inconclusive. Potency is the fitted concentration of half-maximal effect.

SMILES | NPC1 prom act | FLuc counter | KinaseGlo FLuc | Rab9 promoter act | SMN2 splice enh | ELG1 genotox
O=C(N/N=C/c1sc(=O)n(-c2ccccc2)c1Cl)c1ccccc1 | 1.58µM* | 6.01µM* | -19.2% | 1.78µM* | 7.08µM* | 14.3%
Cc1ccc(C(=O)N/N=C\c2sccc2C)cn1 | u | 16.9µM* | -7.7% | u | u | u
Cc1ccc(S(=O)(=O)c2cnc(SCC(=O)Nc3cc(C)cc(C)c3)nc2N)cc1 | x | -9.4% | x | x | x | x
CCOc1ccc(CCNC(=O)Cn2ncc3c([nH]c4ccccc43)c2=O)cc1OCC | x | -1.4% | x | x | x | x
O=C(CSCc1c(Cl)cccc1Cl)Nc1ccc2c(c1)OCCO2 | 13.0% | 16.9µM* | 1.0% | 8.1% | 18.4% | 11.8%
CS(=O)(=O)c1ccc2nc(NC(=O)Nc3ccccc3F)sc2c1 | 0.316µM* | 0.536µM* | x | 1.12µM* | x | u
O=C(CN1C(=O)S/C(=C\C=C\c2ccccc2)C1=O)N1CCOCC1 | 18.5% | 4.78µM* | x | 25.7% | x | 12.8%
Cc1ccc(NC(=O)c2ccc(OC(=O)c3cc4ccccc4o3)cc2)cc1 | 3.55µM* | -13.7% | -0.6% | 2µM* | 10µM* | 3.16µM*
O=C(NCCc1cccs1)C1CC(c2ccccc2[N+](=O)[O-])=NO1 (stereo unspecified) | u | 15.1µM* | 0.5% | u | 24.0% | 15.0%
Cc1cc(/C=C(\C#N)C(=O)NCc2cccs2)c(C)n1-c1ccccc1F | 3.55µM* | 2.13µM* | -1.1% | 3.55µM* | -29.3% | u
O=C(NCc1ccccc1)c1cccc(COc2ccc3c(c2)CCC3)c1 | 0.355µM* | 1.35µM* | 3.0% | 0.355µM* | 1.26µM* | 0.651µM*
CCc1ccc(NC(=O)Cn2c(=O)n(CC3CCCO3)c(=O)c3cc(OC)c(OC)cc32)cc1 (stereo unspecified) | x | 2.2% | x | x | 2.1% | x
CC(C)c1cnc2c(c1SCc1ccc([N+](=O)[O-])cc1)c(=O)n(C)c(=O)n2C | x | 1.2% | x | x | x | x
COc1ccc(S(=O)(=O)NCCc2sc(-c3cccnc3)nc2C)cc1 | x | -5.8% | x | x | x | x
COc1ccc(-c2nnc(-c3cccs3)o2)cc1OC | 2.82µM* | 8.49µM* | -15.3% | 3.16µM* | 154.1% | 14.1µM*
O=C(Cc1ccc(-c2ccccc2)cc1)NCCS(=O)(=O)N1CCN(c2ccccc2)CC1 | x | -6.1% | x | x | x | x
CC(C)C(C)C | x | x | x | x | -1.2% | x
CC(C)(C)c1ccc(Cn2c(=O)cnc3ccccc32)cc1 | -0.6% | 15.1µM* | x | -0.7% | x | u
COc1ccc(C(=O)COC(=O)C(C(C)C)N2C(=O)C3C4C=CC(C4)C3C2=O)cc1 (stereo unspecified) | 1.1% | 19µM* | -4.9% | -2.0% | u | -2.9%
CCOC(=O)C1CCN(C(=O)Cn2c(-c3cccs3)cc3cc(Cl)ccc32)CC1 | x | 0.9% | x | x | x | x
CCOc1ccc(C(=O)Nc2ccc3c(c2)OCCO3)cc1 | 0.501µM* | 2.13µM* | x | 0.398µM* | x | 2.31µM*
CC(N)(COP(=O)(O)O)C(=O)O (stereo unspecified) | x | x | x | x | -8.2% | x
COc1ccc(OC)c(NC(=O)c2cn(C)c(=O)c3cc(OC)c(OC)cc23)c1 | 0.1% | -2.7% | -2.2% | -6.0% | u | -2.2%
Cc1c(Cl)cccc1N1C(N)=C(C#N)C(c2cc(CN3CCOCC3)cs2)C2=C1CCCC2=O (stereo unspecified) | x | 7.2% | x | x | -17.3% | x
Brc1ccc(N=NNc2ccccc2)cc1 | u | 6.01µM* | x | u | x | u
C1=C(c2ccc(-c3ccccc3)cc2)Nc2ncnn2C1c1ccco1 (stereo unspecified) | 2.82µM* | 21.3µM* | -6.7% | 3.16µM* | 23.8% | 9.7%
O=C(CSc1nccn1Cc1ccco1)Nc1cccc(F)c1 | 17.1% | -3.9% | x | 25.9% | x | 9.4%

Screening results (PubChem BioAssay)
